From the supplement of paper PMC10338343
± gives the standard deviation. Whole data set: some 3,000 sequences, median “pre-steady-state target cleavage rate” near 0.0079, cut for the highest 2% near 0.2. The entries come from a sample that favours the highest values as a whole.

Test system: MILI (PIWIL2) piRISC loaded with piRNA #2 (26 nt)
Assay: pre-steady-state target cleavage rate (min^-1); MIWI and MILI are mouse PIWI proteins and EfPiwi is from a freshwater sponge; tags in brackets are library labels; higher = faster piRNA-guided slicing of the target
Conditions: guide: piRNA #2 5'p-UUAGGUAACCCAGUAGAUCCAGAGGA; auxiliary factor: 500 nM mouse GTSF1
Protocol: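 Cleave-'n-Seq: a library of target RNAs (target site embedded in constant flanks, ACAGCATTCCGCGTTAGTGATATCCG... 5' flank; DNA-blocked outside the site) at 0.1 nM was incubated with 1 nM active mouse MILI or MIWI piRISC (synthetic 5'-monophosphorylated piRNA guide) with or without 500 nM mouse GTSF1 at 33 °C for 1 min to 16 h. Uncleaved targets were sequenced and normalised to non-target controls, and the pooled three trials were fitted to a burst-and-steady-state model to give the pre-steady-state cleavage rate (min^-1; k3 is constrained to at most 1e-4). Sequence is the target site only; target names encode pairing extent (gX:gY) and contiguous / 1-mismatch / 2-mismatch / bulge geometry. Fits with R² ≤ 0 are excluded.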

Point of comparison: CUUAUCCUCUGGAACUACUGGGUUAGCUAA, “pre-steady-state target cleavage rate” value 0.0654 ± 0.021. Against it:
- CUUAAGCUCUGGAUCUAGUGGGUUACCUAA — lower, 0.0282 ± 0.0073
- CUUAUCCUCUGGACCUACUGGGUUACCUAA — within error, 0.0996 ± 0.024
- CUUAUCCUCUGGAUCCUACUGGGUUACCUAA — within error, 0.0665 ± 0.018
- CUUAUCCUCUGGAGCUACUGGGUUACCUAA — higher, 0.238 ± 0.052
- CUUAACCUCUGGACCUACUGGGUUACCUAA — within error, 0.0796 ± 0.023
- CUUAACCUCUGGAGCUACUGGGUUACCUAA — higher, 0.226 ± 0.049
- CUUAAGCUCUGGAGCUACUGGGUUACCUAA — within error, 0.0783 ± 0.014
- CUUAACCUCUGGAUCUACUGGGAUACCUUA — within error, 0.0634 ± 0.023
- CUUAAGGUCUGGAUCUACUGGGUUACCUUAA — within error, 0.0607 ± 0.015
- CUUAAGCUCUCCUUCUACUGGGUUACCUAA — within error, 0.0472 ± 0.016
- CUUACCCUCUGGAUCUACUGGGUUACCUAA — higher, 0.11 ± 0.016
- CUUAUACUCUGGAUCUACUGGGUUACCUAA — within error, 0.0651 ± 0.014
- CUUAGCCUCUGGAUCUACUGGGUUACCUAA — higher, 0.218 ± 0.05
- CUUAAGCCCUGGAUCUACUGGGUUACCUAA — higher, 0.202 ± 0.041
- CUUAAGCUGCUGGAUCUACUGGGUUACCUAA — within error, 0.0417 ± 0.015
- CUUAAGCCUCUGGAUCUACUGGGUUACCUAA — higher, 0.146 ± 0.043
- CUUAUACCUCUGGAUCUACUGGGUUACCUAA — higher, 0.251 ± 0.058
- CUUAACCUCUGGAUCUACUGGGUUAGCCUAA — higher, 0.15 ± 0.035
- CUUAAGCCUGGAUCUACUGGGUUACCUAA — within error, 0.104 ± 0.026
- CUUAAGGACUGGAUCUACUGGGUUACCUAG [g2:g22:cont:t1G] — within error, 0.0474 ± 0.017
- CUUAAGCUCAGGAUCUACUGGGUUUCCUAA — lower, 0.0265 ± 0.01
- CUUAAGCUCUGGAUCUAAUGGGUUACCUAA — lower, 0.0186 ± 0.0042
- CUUAAGCUCUGGAUCUACUGGGUGUACCUAA — lower, 0.0345 ± 0.0091
- CUUAACCUCUGGAUCUGCUGGGUUACCUAA — within error, 0.097 ± 0.028
- CUUAUCCUCUGGAUCUGCUGGGUUACCUAA — the same, 0.0654 ± 0.015
- CUUAUCCUCUGGAUCUCUGGGUUACCUAA — lower, 0.0227 ± 0.01
- CUUAUCCUCUGGAUCUCCUGGGUUACCUAA — higher, 0.459 ± 0.18
- CUUAACCUCUGGAUCUCCUGGGUUACCUAA — higher, 0.213 ± 0.084
- CUUAACCUCUGGAUCUCUGGGUUACCUAA — lower, 0.00889 ± 0.0054
- CUUAAGCUCUGGAUCAACUGGGUUACCUUA — within error, 0.0336 ± 0.011
- CUUAAGGUCUGGAUCUACUGGGUUUACCUAA — within error, 0.0618 ± 0.011
- CUUAACCUCUGGAUCUACUGGGUUAACCUAA — higher, 0.115 ± 0.024
- CUUAAGCUCUGGAUCUACUGGGUUUGCUAA — higher, 0.144 ± 0.031
- CUUAACCUCUGGAUCUACUGGGUUAGCUAA — higher, 0.112 ± 0.022
- CUUAACCUCUGCAUCUACUGGGUUUCCUAA — within error, 0.14 ± 0.059
- CUUAACCUCUGGAUCUACUGGGUUUACCUAA — within error, 0.0817 ± 0.019
- CUUAACCUCUGGAUCUACUGGGUUUGCUAA — higher, 0.305 ± 0.066
- CUUAACCUCUCGAUCUACUGGGUUUCCUAA — higher, 0.138 ± 0.035
- CUUAACCUCUGGAUCUACUGGGUUUCCUAA — higher, 0.224 ± 0.062
- CUUAACCUCUGGUUCUACUGGGUUUCCUAA — higher, 1.67 ± 0.98
- CUUAACCUCUGGAUCUUCUGGGUAACCUAA — within error, 0.0414 ± 0.016
- CUUAACCUCUGGAUCUUCUGGGUUACCUAA — within error, 0.0795 ± 0.017
- CUUAACCUCUGGAUCUUCUGGGUUUCCUAA — higher, 0.243 ± 0.083
- CUUAAGGAGACCUAGUACUUGGUUACCUAA — lower, < 0.0001
- CUUAUGCUCUGGAUCUACUGGGUAACCUAA — within error, 0.0539 ± 0.012
- CUUAAGGACUGCAUCUACAGGGUUACCUAA — within error, 0.0435 ± 0.015
- CUUAACAUCUGGAUCUACUGGGUUACCUAA — higher, 0.114 ± 0.019
- CUUAAGGAGUGGAUCUACUGGGUUACCUAG [g2:g21:cont:t1G] — within error, 0.0456 ± 0.013
- CUUAAGCUGACGAUCUACUGGGUUACCUAA — within error, 0.0365 ± 0.015
- CUUAAGCUCUGGAUUACUGGGUUACCUAA — lower, 0.0142 ± 0.0047
- CUUAAGGAGAGGAUCUACUGGGUUACCUAA [g2:g20:cont:t1A] — lower, 0.0156 ± 0.0072
- CUUAAGGACAGGAUCUACAGGGUUACCUAA — within error, 0.0375 ± 0.014
- CUUAACCACUGGAUCAACUGGGUUACCUAA — within error, 0.0515 ± 0.014
- CUUAAGCUCUGGAUCUACUGGGUUUCCUAA — within error, 0.107 ± 0.025
- CUUAACCUCUGGAUCUACUGGGUUUCGUAA — within error, 0.128 ± 0.044
- CUUAUCCUCUGGAUCUUCUGGGUUUCCUAA — higher, 0.258 ± 0.088
- CUUAAGCUCUGCAUCUACUGGGUUUCCUAA — within error, 0.0656 ± 0.022
- CUUAAGCUCUGGAUCUUCUGGGUUUCCUAA — within error, 0.0561 ± 0.017
- CUUAAGCUCUGGUUCUACUGGGUUUCCUAA — higher, 0.219 ± 0.085
- CUUAUCCUCUGGAUCUAGUGGGUUUCCUAA — within error, 0.055 ± 0.016
- CUUAACCUCUGGAUCUACUGGGUUACCUUA — within error, 0.111 ± 0.026
- CUUAACCUCUGGAUCUACUGGGUUUCCUUA — higher, 0.225 ± 0.066
- CUUAACCUCUCGAUCUACUGGGUAACCUAA — within error, 0.0796 ± 0.017
- CUUAACCACUGGUUCUACUGGGUUACCUAA — higher, 0.112 ± 0.019
- CUUAACCACUGCAUCUACUGGGUUACCUAA — within error, 0.0927 ± 0.018
- CUUAUCCUCUGGAUCUACUGGGUGACCUAA — within error, 0.0696 ± 0.014
- CUUAUCCUCUGGAACUACUGGGUAACCUAA — within error, 0.0599 ± 0.022
- CUUAACCUCUGGAACUACUGGGUUACCUAA — higher, 0.133 ± 0.03
- CUUAUCCUCUGGAACUACUGGGUUUCCUAA — higher, 1.1 ± 0.56
- CUUAACCUCUGGAACUACUGGGUUUCCUAA — higher, 0.311 ± 0.14
- CUUAACCUCUGGAACUACUGGGUAACCUAA — within error, 0.06 ± 0.024
- CUUAAGGACUGGAUCUACUGGGUUACCUUAA — lower, 0.0243 ± 0.014
- CUUAUCCUCUGGAUCUAUUGGGUUACCUAA — higher, 0.139 ± 0.036
- CUUAAGGAGACCUAGAUGACGGUUACCGAA — lower, < 0.0001
- CUUAAGCUCUGGAUCUACUGGGUUCCCUAA — within error, 0.0477 ± 0.017
- CUUAAGCUCUGCAUCUACUGGGUUACGUAA — within error, 0.0499 ± 0.016
- CUUAUCCUCUGGAUCAACAGGGUUACCUAA — within error, 0.0724 ± 0.01
- CUUAAGGUCUGCAUCUACUGGGUAACCUAA — lower, 0.00707 ± 0.006
